# High-throughput results as filed in PubChem.
# Sampled rows, rich in hits. Any-hit rate of the full collection: about 11%.
# PNC inhibitor = perinucleolar compartment assembly inhibition | AID 2417 | actives 3.1% (n = 140,000) | PC3M PTB-GFP, PNC prevalence imaging, 16 h; active compounds read low | activity change (PNC), negative = inhibition, % at 10 µM;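 active = readout at or below -70, meaning at least 70% loss of cells showing the perinucleolar compartment, a nuclear body marking cancer cells; inconclusive = readout between -30 and a set limit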;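 also: plate controls were DMSO wells for no effect and camptothecin positive control wells for full effect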
#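 Read-out is percentage of cells bearing a perinucleolar compartment, from automated 20x imaging of fixed, Hoechst-stained PC3M PTB-GFP cells. Cells were seeded 4 h, then exposed 16 h to compound (23 nl of library stock) in duplicate plates.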
# ALDH1A1 block = inhibitors of human aldehyde dehydrogenase 1A1; P00352; Purified ALDH1A1, NADH fluorescence, propionaldehyde substrate; Potency, µM (top dose mostly 75.3 µM), for the others: top-dose activity, negative = inhibition, usual class: inhibitors; actives 7.3% (n = 220,000);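 also: potency is read from the fitted curve at half-maximal effect; plate controls were no enzyme wells and a reference inhibitor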
# HPGD inh = blocks human HPGD enzyme activity; P15428; purified HPGD, NADH fluorescence kinetic, PGE2 substrate; Potency, µM, for the others: at the top dose activity change, negative = inhibition, hits mostly inhibitors; actives 4.3% (n = 150,000); also: potency is read from the fitted curve at half-maximal effect
# Target sequence (P15428 whole entry, looked up): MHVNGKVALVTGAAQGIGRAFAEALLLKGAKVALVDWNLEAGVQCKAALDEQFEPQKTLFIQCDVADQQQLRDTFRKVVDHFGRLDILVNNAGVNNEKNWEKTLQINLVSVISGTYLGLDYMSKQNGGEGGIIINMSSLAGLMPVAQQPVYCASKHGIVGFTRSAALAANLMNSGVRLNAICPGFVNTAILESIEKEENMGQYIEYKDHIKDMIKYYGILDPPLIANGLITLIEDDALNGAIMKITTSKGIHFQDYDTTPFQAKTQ
#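 20 nM HPGD preincubated 15 min at room temperature with compound in 50 mM Tris-HCl pH 8, 0.01% Tween 20. Started with 1 mM NAD+ and 30 uM prostaglandin E2; NADH fluorescence (360/450 nm) read 5 times over 30-s intervals, last minus first.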
# * = called active by the depositor; ? = inconclusive; . = not tested or not shown; [ ] = remark or other dose. Unless noted, calls follow the shape of the dose curve; as a rule, active = well fitted inhibition curve with a large enough effect (not every such curve was filed as active); inconclusive = small, poorly fitted or top-dose-only effect, or another doubt; inactive = no such curve, though single readings can be large or run the other way. Unless noted, % is scaled to controls: 0 for no effect and ±100 for the full control effect.
SMILES,PNC inhibitor,ALDH1A1 block,HPGD inh
Cc1ccc2cc(/C=N/Nc3nc4ccccc4[nH]3)c(Cl)nc2c1,-88*,14%,-15%
C=CC(C1=CC(=O)C(OC)=CC1=O)c1ccccc1 (stereo not drawn),.,22µM*,?
CC(=O)Oc1cccc(N2C(=O)c3ccccc3C2=O)c1,-85*,-14%,-7%
Cc1ccc(OCC(=O)NCc2cccs2)c([N+](=O)[O-])n1,.,-5%,.
COc1ccc(OC)c(-c2cnc(OC(C)(C)C)nc2OC(C)(C)C)c1,18,6%,-3%
CC12CN3CC(C)(CN(C1)C3c1ccc3c(c1)OCO3)C2 (stereo not drawn),.,-9%,.
CCc1nnc(NC(=O)C2CCCN(S(=O)(=O)c3ccc(OC)cc3)C2)s1 (stereo not drawn),.,-3%,.
COc1ccc(/C(O)=C/c2nc3ccc(C(=O)NCCc4cccc(C)c4)cc3[nH]c2=O)cc1OC,2,?,-8%
COc1ccc(N2CCN(C(=O)CN(C3CCCCC3)S(C)(=O)=O)CC2)cc1,.,4%,.
N#CC1CC(c2ccccc2)=NN1c1ccccc1[N+](=O)[O-] (stereo not drawn),.,-9%,.
COc1ccc(C(=O)Nc2ccc3c4c(cccc24)CC3)cc1,19,-6%,-20%
CO[C@@H]1COC(=O)C/C=C\[C@H](C)[C@H](OC)COC(=O)[C@H]2CCCN2C(=O)C/C=C\[C@H]1C,.,-3%[13.5 µM],.
CN(C)c1ccc(S(=O)(=O)c2ccc(Cl)cc2)cc1,-6,?,?
CCOC(=O)C(C)(C)n1nnc(-c2ccc([N+](=O)[O-])cc2)n1,.,5%,.
O=C(Nc1c2c(nc3ccccc13)CCCC2)c1cccc([N+](=O)[O-])c1,-9,8%,-4%
O=C(COC(=O)Cn1cnc2ccccc21)Nc1ccc2c(c1)C(=O)c1ccccc1C2=O,36,0.63µM*,-26%
COCCn1c(SCC#N)nnc1-c1ccc(OC)cc1,-100*,4%,-8%
CCOc1ccccc1OCCOCCN1CC(C)OC(C)C1 (stereo not drawn),-87*,-10%,1%
O=C(Nc1ccc(C(F)(F)F)cc1)c1csc(-c2ccncc2)n1,.,-6%,.
O=C(COC(=O)c1cc(-c2ccccc2)nc2ccccc12)Nc1ccc2c(c1)OCO2,14,10%,-7%
O=C(O)c1ccc(CSc2nc(-c3ccccc3)cc(C(F)(F)F)n2)cc1,?,8%,-14%
CCCCCCCC1=CC2=CC(=O)C(C)(O)C(=O)C2=CN1CCCC (stereo not drawn),.,-2%[13.5 µM],.
O=c1oc2ccccc2c(NCCO)c1[N+](=O)[O-],.,6%,.
O=C(O)CSc1ccc(Oc2ccc(SCC(=O)O)cc2)cc1,.,13µM*,.
Cc1ccccc1OCC(=O)OCC(=O)NCc1cccs1,19,-3%,?
SMILES,PNC inhibitor,ALDH1A1 block,HPGD inh
CCCCC(CC)COC(=O)C(C#N)=C(c1ccccc1)c1ccccc1 (stereo not drawn),.,-13%,-6%
Cc1cccc(C(=O)NC(=S)Nc2ccc(S(=O)(=O)N3CCCCC3)cc2)c1,-21,8.9µM*,-10%
COc1ccc(/C=C/C(=O)c2ccc(Cl)s2)cc1O,-11,?,?
CCOC(=O)c1ccc(NC(=O)C2(c3ccc(Cl)cc3)CCCC2)cc1,18,-6%,-2%
Cn1c(CC(=O)Nc2ccc(Cl)c(Cl)c2)nnc1SCC(=O)NCc1ccccc1,.,8%,.
CCCCC[C@H](O)/C=C/C=C\CCCCCCCC(=O)O,.,5%,-3%
N#Cc1ccc(CN2CCCC3(CCN(S(=O)(=O)c4ccccc4)CC3)C2)cc1,.,?,0%
COc1ccccc1CC(=O)NCC1CCCO1 (stereo not drawn),4,-7%,25µM*
Nc1ccc(S(=O)(=O)NNC(=O)C(=O)NNc2ccccc2)cc1,-10,-1%,-6%
CCc1ccccc1NC(=O)C1CCN(C(=O)c2ccc([N+](=O)[O-])cc2)CC1,.,-3%,.
CCn1c(SCC(=O)NCc2ccco2)nnc1C(C)C,?,4µM*,-22%
Cc1ccc(OCCOc2ccc(Br)cc2)c([N+](=O)[O-])n1,-22,?,10µM*
Cc1ccc(/C=N/NC(=O)CSc2nnc(-c3ccc(Cl)cc3)n2-c2ccccc2)o1,?,10µM*,?
CN(C)/C=C/C(=O)c1cc(F)cc(C(F)(F)F)c1,.,-5%,.
